Each structure is given as a SMILES string. Out of some 39,000 compounds screened, about 3,300 (8.5%) were called active. This excerpt belongs to a sample that is enriched for actives.

The test system of this test is HepG2. The test is described as follows: cytotoxicity call (relative viability < 0.9). The settings on record: 10 µM.
Take `c1ccc(CNC2CCCCC2)nc1`: the cytotoxicity call is “inactive”.
Turning to `C[C@@H]1CN([C@@H](C)CO)C(=O)c2cc(NC(=O)Cn3cnnn3)ccc2O[C@@H]1CN(C)S(=O)(=O)c1ccc(F)cc1`, the cytotoxicity call is “inactive”.
Then `CC(=O)N1[C@H](CO)[C@@H](c2ccccc2)[C@H]1CNC(=O)CN1CCOCC1`, with “inactive”.
Turning to `C[C@@H]1CN([C@@H](C)CO)C(=O)c2cc(NC(=O)CCCCCC(=O)Nc3ccccc3N)ccc2O[C@@H](C)CCCCO[C@@H]1CN(C)S(=O)(=O)c1ccc(Cl)cc1`, the cytotoxicity call is “inactive”.
For `C[C@H](CO)N1C[C@H](C)[C@H](CN(C)S(=O)(=O)c2cccc(F)c2)Oc2ncc(C#Cc3cccc(F)c3)cc2C1=O`, the cytotoxicity call is “inactive”.
`COc1ccc(NC(=O)Nc2ccc3c(c2)C(=O)N([C@@H](C)CO)C[C@H](C)[C@H](CN(C)Cc2ccc(Cl)c(Cl)c2)O3)cc1`: the cytotoxicity call is “active”.
As for `Nc1ncn([C@H]2C[C@H](O)[C@@H](CO)O2)c(=O)n1`, the entry is “inactive”; as for `CC1=CC(=O)N(c2ccn(C)n2)C1=O`, “inactive”; as for `C[C@@H]1CCCCO[C@H](CN(C)Cc2ccc(C(F)(F)F)cc2)[C@@H](C)CN([C@@H](C)CO)C(=O)c2cc(NC(=O)Nc3ccccc3)ccc2O1`, “active”.
As for `COC(=O)c1c(C(=O)OC)c2n(c(=O)c1-c1ccccc1)[C@@H]1c3ccccc3O[C@@](COCc3ccc(OC)cc3)([C@@H]1CO[Si](C)(C)C(C)(C)C)N2C`, the cytotoxicity call is “inactive”.
As for `C[C@H](CO)N1C[C@H](C)[C@H](CN(C)C(=O)Nc2cccc3ccccc23)Oc2ccc(NC(=O)Cn3cnnn3)cc2C1=O`, the cytotoxicity call is “inactive”.
As for `C1=C(c2ccccc2)CC(c2ccccc2)=NN=C1c1ccccc1`, the entry is “inactive”; as for `CCC(=O)O[C@H]1[C@@H]2CC3=C4CC(=O)O[C@@H](c5ccoc5)[C@]4(C)CC[C@@H]3[C@@](C)(C2=O)[C@@H](CC(=O)OC)C1(C)C`, “inactive”.
`C[C@@H]1CCCCO[C@H](CN(C)C(=O)Nc2cccc3ccccc23)[C@@H](C)CN([C@@H](C)CO)C(=O)c2cc(NS(C)(=O)=O)ccc2O1`: the cytotoxicity call is “inactive”.
As for `CCCN(C)C[C@@H]1OCCCC[C@@H](C)Oc2ccc(NC(=O)Nc3ccc(F)cc3)cc2C(=O)N([C@H](C)CO)C[C@@H]1C`, the cytotoxicity call was “inactive”.
Regarding `COc1cccc(NC(=O)N(C)C[C@@H]2Oc3cc(C#CC4(O)CCCC4)ccc3S(=O)(=O)N([C@H](C)CO)C[C@H]2C)c1`, the cytotoxicity call is “inactive”.
For `C[C@H](CO)N1C[C@H](C)[C@@H](CN(C)C(=O)CN2CCOCC2)Oc2ncc(-c3cncnc3)cc2C1=O`, the cytotoxicity call was “inactive”.
Then `C[C@H]1CN([C@@H](C)CO)C(=O)c2cccc(NC(=O)Nc3ccc(C(F)(F)F)cc3)c2O[C@H]1CN(C)S(C)(=O)=O`, with “inactive”; and `C[C@@H]1CCCCO[C@H](CN(C)C(=O)CCC(F)(F)F)[C@@H](C)CN([C@H](C)CO)C(=O)c2cc(NC(=O)Nc3ccccc3)ccc2O1`, with “inactive”; and `O=c1ccn(C2OC(CO)C(O)C2O)c(=O)[nH]1` (stereo unspecified), with “inactive”.
As for `C[C@H]1CN([C@@H](C)CO)C(=O)Cc2cc(NC(=O)c3ccncc3)ccc2O[C@@H]1CN(C)S(=O)(=O)c1ccccc1`, the entry is “inactive”; as for `Cc1cc(SCc2ccc(F)cc2)c(C)cc1Cl`, “inactive”; as for `C[C@@H]1CCCCO[C@@H](CN(C)Cc2ccc(C(=O)O)cc2)[C@H](C)CN([C@H](C)CO)C(=O)c2cc(NC(=O)Nc3ccc4c(c3)OCO4)ccc2O1`, “inactive”.
With `C[C@H](CO)N1C[C@H](C)[C@@H](CN(C)C(=O)Nc2ccc(C(F)(F)F)cc2)OCCCC[C@H](C)Oc2ccc(NC(=O)CCC(F)(F)F)cc2C1=O`, the cytotoxicity call was “active”.
With `Cc1ccc(S(=O)(=O)N(C)C[C@@H]2OCCCC[C@H](C)Oc3ccc(NC(=O)CCC(F)(F)F)cc3C(=O)N([C@H](C)CO)C[C@@H]2C)cc1`, the cytotoxicity call was “inactive”.
For the molecule `C/C=C/C[C@@H](C)[C@@H](O)[C@H]1C(=O)N[C@@H](CC)C(=O)N(C)CC(=O)N(C)[C@@H]([C@@H](C)CC)C(=O)N[C@@H](C(C)C)C(=O)N(C)[C@@H](CC(C)C)C(=O)N[C@@H](C)C(=O)N[C@H](C)C(=O)N(C)[C@@H](CC(C)C)C(=O)N(C)[C@@H](CC(C)C)C(=O)N(C)[C@@H](C(C)C)C(=O)N1C`, the cytotoxicity call was “inactive”.
For `C[C@@H]1CN([C@@H](C)CO)C(=O)c2cc(NC(=O)Nc3ccc(F)cc3)ccc2O[C@@H]1CN(C)CC1CCCCC1`, the cytotoxicity call is “inactive”.
With `COCC(=O)N(C)C[C@@H]1Oc2cc(C#C[C@H](C)O)ccc2S(=O)(=O)N([C@@H](C)CO)C[C@@H]1C`, the cytotoxicity call is “inactive”.
For the molecule `COc1ccc(CN2C[C@@H](C)[C@H](OC)CN(C)C(=O)c3cc(NC(=O)c4nc5ccccc5s4)ccc3OC[C@H]2C)cc1`, the cytotoxicity call is “inactive”.
For `Nc1nc2c(ncn2COC(CO)CO)c(=O)[nH]1.O`, the cytotoxicity call is “inactive”.
Then `COc1ccc(S(=O)(=O)Nc2ccc3c(c2)C(=O)N([C@@H](C)CO)C[C@H](C)[C@H](CN(C)Cc2ccc(Cl)c(Cl)c2)O3)cc1`, with “inactive”.
For `COc1ccc(NC(=O)Nc2ccc3c(c2)C(=O)N([C@@H](C)CO)C[C@H](C)[C@@H](CN(C)Cc2ccc(Cl)c(Cl)c2)OCCCC[C@@H](C)O3)cc1`, the cytotoxicity call is “inactive”.
As to `CCOC(=O)c1c(C)cc(O)cc1O`, the cytotoxicity call is “inactive”.
For `Cc1noc(C)c1S(=O)(=O)Nc1ccc2c(c1)CC(=O)N([C@H](C)CO)C[C@H](C)[C@H](CN(C)Cc1ccc(-c3ccccc3)cc1)O2`, the cytotoxicity call was “inactive”.
In the case of `Cc1noc(C)c1S(=O)(=O)Nc1ccc2c(c1)C(=O)N([C@H](C)CO)C[C@@H](C)[C@@H](CN(C)C(=O)Nc1ccc(F)cc1)OCCCC[C@@H](C)O2`, the cytotoxicity call is “inactive”.
As for `C[C@@H]1CN([C@@H](C)CO)C(=O)c2ccccc2-c2ccccc2CO[C@H]1CN(C)C(=O)c1cc(Cl)cc(Cl)c1`, the entry is “inactive”; as for `C[C@H]1CN([C@@H](C)CO)C(=O)c2cc(NS(=O)(=O)c3cn(C)cn3)ccc2O[C@H]1CN(C)S(=O)(=O)c1cn(C)cn1`, “inactive”; as for `C[C@@H]1CCCCO[C@@H](CN(C)Cc2ccc(C(F)(F)F)cc2)[C@@H](C)CN([C@@H](C)CO)C(=O)c2cc(NC(=O)NC3CCCCC3)ccc2O1`, “active”.
Take `C[C@@H]1CN([C@@H](C)CO)C(=O)c2cc(NS(=O)(=O)c3ccc(F)cc3)ccc2O[C@@H]1CN(C)Cc1ccc(Cl)c(Cl)c1`: the cytotoxicity call is “inactive”.
Turning to `CC(C)CN1C(=O)[C@@]2(c3ccc([N+](=O)[O-])cc3)CC(=O)N(CC3C4CC5CC(C4)CC3C5)[C@@H]2c2ccc(CO)cc21` (stereo partly specified), the cytotoxicity call was “inactive”.
Then `C=C(C)CNc1nc(-c2ccccc2)c(-c2ccccc2)s1`, with “inactive”; and `Cc1ccc(S(=O)(=O)N[C@@H]2CC[C@@H](CC(=O)N3CCC(Cc4ccccc4)CC3)O[C@@H]2CO)cc1`, with “inactive”; and `C[C@@H]1CCCCO[C@@H](CN(C)C(=O)Nc2cccc3ccccc23)[C@H](C)CN([C@H](C)CO)C(=O)c2cc(NS(=O)(=O)c3cccs3)ccc2O1`, with “inactive”.
Consider `C[C@@H]1CCCCO[C@@H](CN(C)Cc2ccc(C(F)(F)F)cc2)[C@H](C)CN([C@@H](C)CO)C(=O)c2cc(NS(=O)(=O)c3ccc(Cl)cc3)ccc2O1`, for which the cytotoxicity call is “active”.
Consider `Cc1noc(C)c1NC(=O)N(C)C[C@H]1OCCCC[C@H](C)Oc2ccc(NC(=O)CCC(F)(F)F)cc2C(=O)N([C@H](C)CO)C[C@@H]1C`, for which the cytotoxicity call was “inactive”.
As for `COC(=O)[C@@H](NC(=O)Cn1cc(COc2ccccc2/C=C(C)/C=C/C(=O)NO)nn1)c1ccccc1`, the entry is “active”; as for `C[C@@H]1CN([C@H](C)CO)C(=O)c2cc(NC(=O)Nc3ccccc3)ccc2O[C@H]1CN(C)Cc1ccc(-c2ccccc2)cc1`, “active”; as for `C[C@H]1CN([C@@H](C)CO)C(=O)Cc2cc(NC(=O)Nc3cccc4ccccc34)ccc2O[C@H]1CN(C)C(=O)Nc1ccc2c(c1)OCO2`, “inactive”.
Consider `C[C@H]1CN([C@@H](C)CO)C(=O)c2cccc(NS(=O)(=O)c3cn(C)cn3)c2O[C@H]1CN(C)Cc1ccc2c(c1)OCO2`, for which the cytotoxicity call was “inactive”.
As for `CCCC#Cc1cnc2c(c1)C(=O)N([C@@H](C)CO)C[C@H](C)[C@@H](CN(C)S(=O)(=O)c1cccc(OC)c1)O2`, the cytotoxicity call is “inactive”.
As for `CCC1OC(=O)CC(O)C(C)C(OC2OC(C)C(O)C(N(C)C)C2O)C(CCN2CC(C)CC(C)C2)CC(C)C(=O)C=CC(C)=CC1COC1OC(C)C(O)C(OC)C1OC` (stereo unspecified), the entry is “active”; as for `C[C@@H]1CC[C@@]2(OC1)O[C@H]1C[C@H]3[C@H]4C[C@@H](O)[C@H]5C[C@@H](O[C@@H]6O[C@H](CO)[C@H](O[C@@H]7O[C@H](CO)[C@@H](O)[C@H](O[C@@H]8OC[C@@H](O)[C@H](O)[C@H]8O)[C@H]7O[C@@H]7O[C@H](CO)[C@@H](O[C@@H]8O[C@H](CO)[C@@H](O)[C@H](O)[C@H]8O)[C@H](O)[C@H]7O)[C@H](O)[C@H]6O)CC[C@]5(C)[C@@H]4CC[C@]3(C)[C@H]1[C@@H]2C`, “active”; as for `O=C(O)[C@H]1C2C(=O)N3CCCO[C@@H]3[C@]23C=C[C@H]1O3` (stereo partly specified), “inactive”.
Consider `Cc1ccc(S(=O)(=O)Nc2ccc3c(c2)C(=O)N([C@@H](C)CO)C[C@H](C)[C@H](CN(C)C(=O)Nc2c(C)noc2C)OCCCC[C@H](C)O3)cc1`, for which the cytotoxicity call was “inactive”.
Take `C[C@@H]1CN([C@H](C)CO)C(=O)c2cc(NS(=O)(=O)c3ccc(Cl)cc3)ccc2O[C@@H](C)CCCCO[C@H]1CN(C)S(=O)(=O)c1ccccc1`: the cytotoxicity call was “active”.
Turning to `Oc1ccc(O)cc1`, the cytotoxicity call was “active”.
Take `C[C@@H]1CN([C@@H](C)CO)C(=O)c2cc(NC(=O)Nc3ccccc3)ccc2O[C@@H]1CN(C)Cc1ccc(-c2ccccc2)cc1`: the cytotoxicity call is “active”.
Then `COc1ccccc1OCCNCC(O)COc1cccc2[nH]c3ccccc3c12` (stereo unspecified), with “active”.
Then `CCCN(C)C[C@@H]1OCCCC[C@@H](C)Oc2ccc(NC(=O)Nc3ccc(C(F)(F)F)cc3)cc2C(=O)N([C@H](C)CO)C[C@H]1C`, with “inactive”.
Take `C[C@@H]1CN([C@H](C)CO)C(=O)c2cccc(NS(=O)(=O)c3ccc(Cl)cc3)c2O[C@H]1CN(C)C(=O)Nc1ccc(C(F)(F)F)cc1`: the cytotoxicity call was “inactive”.
As for `Nc1ncnc2c1ncn2CCO`, the entry is “inactive”.

Source of the values: the antibiotic and cytotoxicity screens of Wong et al. (2023).
